{
  "source": "ChEMBL document CHEMBL3433997",
  "about": "“St. Jude Leishmania screening dataset” (2016)",
  "data": [
    {"molecular_target": "Solute carrier family 2, facilitated glucose transporter member 1 (Homo sapiens) (UniProt P11166)", "sequence (P11166 whole entry)": "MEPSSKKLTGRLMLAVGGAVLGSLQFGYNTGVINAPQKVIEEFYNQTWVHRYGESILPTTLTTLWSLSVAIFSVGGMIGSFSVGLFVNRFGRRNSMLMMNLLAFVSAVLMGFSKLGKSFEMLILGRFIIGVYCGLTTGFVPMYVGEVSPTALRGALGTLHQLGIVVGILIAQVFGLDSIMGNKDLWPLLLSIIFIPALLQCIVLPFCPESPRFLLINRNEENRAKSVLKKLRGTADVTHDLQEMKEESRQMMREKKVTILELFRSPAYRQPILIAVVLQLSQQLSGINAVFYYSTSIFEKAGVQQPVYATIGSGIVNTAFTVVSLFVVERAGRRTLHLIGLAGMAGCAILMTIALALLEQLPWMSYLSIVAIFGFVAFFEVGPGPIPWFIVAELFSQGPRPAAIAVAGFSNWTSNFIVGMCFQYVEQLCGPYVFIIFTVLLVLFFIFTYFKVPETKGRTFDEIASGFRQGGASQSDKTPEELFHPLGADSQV", "assay": "ST_JUDE_LEISH: Cytotoxicity at 2uM final concentration against transgenic Leishmania Mexicana promastigotes LmGLUT1 that are glucose transport deficient and complemented with the human glucose transporter GLUT1. Activity is measured by DNA content using SYBR green in vitro", "format": "functional", "units": {"inhibition": "%"}, "values": [
      {"smiles": "Cc1nn(-c2cccc(C(F)(F)F)c2)c2sc(C(=O)NC3CCN(C(C)C)CC3)cc12", "inhibition": 1.73},
      {"smiles": "O=C(C1CCCC1)N1CCOC(CCN2CCC(c3ccccc3)CC2)(c2ccc(Cl)c(Cl)c2)C1", "note": "(stereo unspecified)", "inhibition": 11.9},
      {"smiles": "COc1cc2c(cc1CCNCCCCNCCc1cc3c(cc1OC)CCCC3)CCCC2", "inhibition": 99.4},
      {"smiles": "CCCCCCN1CCC(NCc2cccc(C#N)c2)CC1", "inhibition": 0.29},
      {"smiles": "CCc1nc2c(N)nc(N)nc2nc1-c1ccc(OC)cc1", "inhibition": 0.85},
      {"smiles": "Cc1cc(CNCCCCCNCc2ccc(Cl)cc2)ccc1O", "inhibition": 1.35},
      {"smiles": "O=C(NC1CCC(N2CCN(c3cccc4[nH]ccc34)CC2)CC1)c1cc2cccnc2[nH]1", "note": "(stereo unspecified)", "inhibition": 12},
      {"smiles": "Clc1ccc(-c2cc(-c3csc(NCCN4CCCCC4)n3)on2)cc1", "inhibition": 6.93},
      {"smiles": "COc1ccc2c(N/N=C/c3ccc([N+](=O)[O-])cc3)ccnc2c1", "inhibition": 6.14},
      {"smiles": "CCn1c(-c2ccccc2)cc2nnc3ccccc3c21", "inhibition": 6.68},
      {"smiles": "O=C(/C=C/c1ccc(Cl)cc1)NCCCCCN1CCCC(C(=O)Nc2ccc(Cl)c(Cl)c2)C1", "note": "(stereo unspecified)", "inhibition": 0.22},
      {"smiles": "Cc1cc(NC(=O)c2ccco2)ccc1OC1CCN(Cc2ccc(F)cc2)C1", "note": "(stereo unspecified)", "inhibition": 0.1},
      {"smiles": "O=C(Cc1ccccc1)NC(CCN1CCC(N(C2CC2)S(=O)(=O)c2cccc(C(F)(F)F)c2)CC1)c1ccc(Cl)c(Cl)c1", "note": "(stereo unspecified)", "inhibition": 5.55},
      {"smiles": "COCCn1c(SC(C)C(=O)Nc2cc(C(F)(F)F)ccc2Cl)nc2ccccc2c1=O", "note": "(stereo unspecified)", "inhibition": 0.17},
      {"smiles": "CC1CCCN1Cc1cccc(-c2ccc(C(=O)NCCOc3ccccc3)s2)c1", "note": "(stereo unspecified)", "inhibition": 72},
      {"smiles": "CC(C)(C)c1cc(C(=O)N2CCN(c3ncccc3C(F)(F)F)CC2)n(Cc2ccccc2)n1", "inhibition": 5.66}
    ]}
  ]
}
